Data: PMC7862700, “An all-to-all approach to the identification of sequence-specific readers for epigenetic DNA modifications on cytosine”

Assays:
Experiment in all cases: DAPPL (digital affinity profiling via proximity ligation, sequencing); 10 mM Tris-HCl pH 7.5, 50 mM NaCl, 1 mM DTT, 4% glycerol, room temperature, 30 min; GST-TFs on glutathione beads, 16-mer random dsDNA library, 0.1% formaldehyde crosslink after washing; high values mean tight binding
Details in all cases: protein: recombinant; tags: N-terminal GST; dsDNA, one strand shown
[1] = biological target: T1, ERF (Homo sapiens, UniProt P50548 1-548)
T1 sequence: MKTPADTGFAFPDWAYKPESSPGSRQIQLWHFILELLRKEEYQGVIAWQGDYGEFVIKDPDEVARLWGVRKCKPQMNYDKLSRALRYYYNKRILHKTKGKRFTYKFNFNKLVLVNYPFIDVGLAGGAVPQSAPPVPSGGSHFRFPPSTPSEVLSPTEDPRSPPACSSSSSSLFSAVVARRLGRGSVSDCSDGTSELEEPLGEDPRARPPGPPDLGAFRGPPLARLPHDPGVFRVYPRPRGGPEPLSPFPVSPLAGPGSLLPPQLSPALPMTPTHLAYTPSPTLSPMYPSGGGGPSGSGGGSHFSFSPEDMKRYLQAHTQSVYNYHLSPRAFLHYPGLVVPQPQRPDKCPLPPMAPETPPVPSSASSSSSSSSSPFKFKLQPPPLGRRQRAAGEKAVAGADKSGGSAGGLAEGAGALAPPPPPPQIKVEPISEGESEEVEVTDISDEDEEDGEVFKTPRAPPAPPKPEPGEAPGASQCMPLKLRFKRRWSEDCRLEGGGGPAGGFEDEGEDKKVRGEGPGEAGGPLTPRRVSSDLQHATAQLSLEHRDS
In short: (§1)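 Binding signal is each hexamer's read frequency for a factor divided by its frequency in the tag-only sample. The factors were GST-fused human transcription factors from yeast, captured on glutathione beads, DNA-barcoded and pooled with that sample. Pools were incubated with 200 nmole of a random double-stranded 16-mer DNA library in Tris/NaCl/DTT/glycerol buffer at room temperature for 30 min, then washed, crosslinked with 0.1% formaldehyde, proximity-ligated with BsaI/T4 ligase (1 h, 37 °C), PCR-amplified and sequenced on an Illumina NextSeq500.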

[2] = biological target: T2, ETV3L (Homo sapiens, UniProt Q6ZN32 1-361)
T2 sequence: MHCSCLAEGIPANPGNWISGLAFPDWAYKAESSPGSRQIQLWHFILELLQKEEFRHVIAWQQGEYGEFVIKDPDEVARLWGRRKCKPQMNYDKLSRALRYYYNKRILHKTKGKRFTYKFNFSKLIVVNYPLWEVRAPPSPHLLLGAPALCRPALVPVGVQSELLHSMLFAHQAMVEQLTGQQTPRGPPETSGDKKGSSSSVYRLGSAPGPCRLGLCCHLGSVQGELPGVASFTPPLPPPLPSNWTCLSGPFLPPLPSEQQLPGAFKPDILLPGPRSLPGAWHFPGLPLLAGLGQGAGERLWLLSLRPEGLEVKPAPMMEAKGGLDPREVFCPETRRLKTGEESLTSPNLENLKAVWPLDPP
In short: as §1

[3] = biological target: T3, ETS2 (Homo sapiens, UniProt P15036 1-469)
T3 sequence: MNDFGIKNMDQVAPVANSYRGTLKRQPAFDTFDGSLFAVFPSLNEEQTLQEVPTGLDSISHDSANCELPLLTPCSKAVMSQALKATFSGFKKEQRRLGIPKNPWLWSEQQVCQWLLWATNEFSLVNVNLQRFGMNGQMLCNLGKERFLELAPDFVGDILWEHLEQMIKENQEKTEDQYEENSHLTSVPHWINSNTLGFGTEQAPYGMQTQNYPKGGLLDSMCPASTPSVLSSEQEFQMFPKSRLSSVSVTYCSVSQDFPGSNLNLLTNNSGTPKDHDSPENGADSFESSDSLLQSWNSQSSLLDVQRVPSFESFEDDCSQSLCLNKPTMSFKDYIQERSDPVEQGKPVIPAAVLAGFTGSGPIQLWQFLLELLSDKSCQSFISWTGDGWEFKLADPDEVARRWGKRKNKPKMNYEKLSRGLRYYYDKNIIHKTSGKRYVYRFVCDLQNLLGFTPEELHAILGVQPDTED
In short: as §1

[4] = biological target: T4, ETV7 (Homo sapiens, UniProt Q9Y603 1-341)
T4 sequence: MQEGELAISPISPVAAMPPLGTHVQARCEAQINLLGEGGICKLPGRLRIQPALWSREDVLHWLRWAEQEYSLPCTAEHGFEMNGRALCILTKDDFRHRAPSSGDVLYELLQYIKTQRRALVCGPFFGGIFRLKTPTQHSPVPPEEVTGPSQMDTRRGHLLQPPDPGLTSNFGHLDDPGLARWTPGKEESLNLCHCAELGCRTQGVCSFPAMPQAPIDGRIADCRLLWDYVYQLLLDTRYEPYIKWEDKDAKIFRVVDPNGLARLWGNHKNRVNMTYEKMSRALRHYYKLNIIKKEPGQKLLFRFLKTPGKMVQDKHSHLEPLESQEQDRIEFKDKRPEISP
In short: as §1

[5] = biological target: T5, ELF5 (Homo sapiens, UniProt Q9UKW6-2 1-255)
T5 sequence: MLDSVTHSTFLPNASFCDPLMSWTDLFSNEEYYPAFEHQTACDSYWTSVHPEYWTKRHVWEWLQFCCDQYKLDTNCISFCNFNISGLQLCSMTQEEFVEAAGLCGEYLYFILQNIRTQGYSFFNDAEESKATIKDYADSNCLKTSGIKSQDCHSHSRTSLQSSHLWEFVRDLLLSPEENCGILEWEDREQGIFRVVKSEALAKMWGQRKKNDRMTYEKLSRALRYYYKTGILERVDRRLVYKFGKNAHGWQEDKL
In short: as §1

[6] = biological target: T6, ETV3 (Homo sapiens, UniProt P41162-2 1-143)
T6 sequence: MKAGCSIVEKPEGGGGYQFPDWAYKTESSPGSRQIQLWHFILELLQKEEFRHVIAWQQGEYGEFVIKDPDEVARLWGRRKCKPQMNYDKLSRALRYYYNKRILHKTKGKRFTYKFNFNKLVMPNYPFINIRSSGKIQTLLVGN
In short: as §1

[7] = biological target: ETV6 (Homo sapiens, UniProt P41212 1-452)
In short: as §1

[8] = biological target: T7, SPDEF (Homo sapiens, UniProt O95238 1-335)
T7 sequence: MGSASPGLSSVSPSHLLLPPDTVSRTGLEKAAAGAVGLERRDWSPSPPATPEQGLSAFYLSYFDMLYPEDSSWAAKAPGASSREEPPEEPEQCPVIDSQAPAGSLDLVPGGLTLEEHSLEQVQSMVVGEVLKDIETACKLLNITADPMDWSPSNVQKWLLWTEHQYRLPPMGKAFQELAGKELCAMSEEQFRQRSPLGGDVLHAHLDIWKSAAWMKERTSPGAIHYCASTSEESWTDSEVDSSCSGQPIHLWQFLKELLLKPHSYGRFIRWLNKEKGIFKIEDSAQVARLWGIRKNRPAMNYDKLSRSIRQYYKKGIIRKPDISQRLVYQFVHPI
In short: as §1

ETV6, sequence (P41212 whole entry): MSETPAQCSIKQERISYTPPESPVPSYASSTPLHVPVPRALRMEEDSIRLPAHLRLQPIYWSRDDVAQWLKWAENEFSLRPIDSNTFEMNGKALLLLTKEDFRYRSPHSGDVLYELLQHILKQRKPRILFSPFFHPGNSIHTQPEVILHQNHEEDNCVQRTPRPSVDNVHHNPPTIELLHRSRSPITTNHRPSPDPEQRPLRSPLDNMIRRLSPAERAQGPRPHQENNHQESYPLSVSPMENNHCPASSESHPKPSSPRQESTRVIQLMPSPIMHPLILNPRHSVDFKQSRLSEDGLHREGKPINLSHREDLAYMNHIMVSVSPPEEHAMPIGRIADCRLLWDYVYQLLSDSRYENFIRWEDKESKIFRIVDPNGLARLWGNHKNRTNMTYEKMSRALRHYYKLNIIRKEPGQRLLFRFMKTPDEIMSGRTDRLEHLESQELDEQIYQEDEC

Sequence	binding signal [1]	binding signal [2]	binding signal [3]	binding signal [4]	binding signal [5]	binding signal [6]	binding signal [7]	binding signal [8]
GAATCT	1.17 fold enrichment (6-mer frequency, TF over GST control)	1.05 fold enrichment (6-mer frequency, TF over GST control)	1.08 fold enrichment (6-mer frequency, TF over GST control)	1.03 fold enrichment (6-mer frequency, TF over GST control)	1.07 fold enrichment (6-mer frequency, TF over GST control)	1.13 fold enrichment (6-mer frequency, TF over GST control)	1.06 fold enrichment (6-mer frequency, TF over GST control)	
AACCCA	1.1 fold enrichment (6-mer frequency, TF over GST control)	1.06 fold enrichment (6-mer frequency, TF over GST control)	1.04 fold enrichment (6-mer frequency, TF over GST control)	1.14 fold enrichment (6-mer frequency, TF over GST control)	1.05 fold enrichment (6-mer frequency, TF over GST control)		1.09 fold enrichment (6-mer frequency, TF over GST control)	
ACCGAA	1.09 fold enrichment (6-mer frequency, TF over GST control)	1.04 fold enrichment (6-mer frequency, TF over GST control)	1.07 fold enrichment (6-mer frequency, TF over GST control)			1.02 fold enrichment (6-mer frequency, TF over GST control)	1 fold enrichment (6-mer frequency, TF over GST control)	
AACGCC	1 fold enrichment (6-mer frequency, TF over GST control)	1.11 fold enrichment (6-mer frequency, TF over GST control)	1.06 fold enrichment (6-mer frequency, TF over GST control)		1.01 fold enrichment (6-mer frequency, TF over GST control)	1.06 fold enrichment (6-mer frequency, TF over GST control)	1.19 fold enrichment (6-mer frequency, TF over GST control)	
CGATGA	1.14 fold enrichment (6-mer frequency, TF over GST control)	1.12 fold enrichment (6-mer frequency, TF over GST control)		1.13 fold enrichment (6-mer frequency, TF over GST control)	1.01 fold enrichment (6-mer frequency, TF over GST control)			
GCTGGC	1.12 fold enrichment (6-mer frequency, TF over GST control)	1.04 fold enrichment (6-mer frequency, TF over GST control)	1.04 fold enrichment (6-mer frequency, TF over GST control)	1.12 fold enrichment (6-mer frequency, TF over GST control)	1 fold enrichment (6-mer frequency, TF over GST control)	1.1 fold enrichment (6-mer frequency, TF over GST control)	1.02 fold enrichment (6-mer frequency, TF over GST control)	
TCTGGG	1.16 fold enrichment (6-mer frequency, TF over GST control)	1.11 fold enrichment (6-mer frequency, TF over GST control)		1.07 fold enrichment (6-mer frequency, TF over GST control)	1.08 fold enrichment (6-mer frequency, TF over GST control)	1.09 fold enrichment (6-mer frequency, TF over GST control)	1.14 fold enrichment (6-mer frequency, TF over GST control)	1.07 fold enrichment (6-mer frequency, TF over GST control)
GCCCCC	1.24 fold enrichment (6-mer frequency, TF over GST control)	1.16 fold enrichment (6-mer frequency, TF over GST control)	1.03 fold enrichment (6-mer frequency, TF over GST control)		1.04 fold enrichment (6-mer frequency, TF over GST control)	1.21 fold enrichment (6-mer frequency, TF over GST control)	1.05 fold enrichment (6-mer frequency, TF over GST control)	
AAGCGA	1.02 fold enrichment (6-mer frequency, TF over GST control)	1.02 fold enrichment (6-mer frequency, TF over GST control)	1.05 fold enrichment (6-mer frequency, TF over GST control)	1.09 fold enrichment (6-mer frequency, TF over GST control)	1.07 fold enrichment (6-mer frequency, TF over GST control)	1.12 fold enrichment (6-mer frequency, TF over GST control)	1.05 fold enrichment (6-mer frequency, TF over GST control)	
CAACAA	1.05 fold enrichment (6-mer frequency, TF over GST control)		1.08 fold enrichment (6-mer frequency, TF over GST control)	1.02 fold enrichment (6-mer frequency, TF over GST control)	1.03 fold enrichment (6-mer frequency, TF over GST control)	1.08 fold enrichment (6-mer frequency, TF over GST control)	1.01 fold enrichment (6-mer frequency, TF over GST control)	
GGCTTA	1.09 fold enrichment (6-mer frequency, TF over GST control)		1.09 fold enrichment (6-mer frequency, TF over GST control)			1.05 fold enrichment (6-mer frequency, TF over GST control)		1.09 fold enrichment (6-mer frequency, TF over GST control)
AGGTTT	1.13 fold enrichment (6-mer frequency, TF over GST control)		1.01 fold enrichment (6-mer frequency, TF over GST control)	1.08 fold enrichment (6-mer frequency, TF over GST control)	1.04 fold enrichment (6-mer frequency, TF over GST control)	1.11 fold enrichment (6-mer frequency, TF over GST control)	1.03 fold enrichment (6-mer frequency, TF over GST control)	1.02 fold enrichment (6-mer frequency, TF over GST control)
AGACTT	1.02 fold enrichment (6-mer frequency, TF over GST control)		1 fold enrichment (6-mer frequency, TF over GST control)	1.02 fold enrichment (6-mer frequency, TF over GST control)	1.2 fold enrichment (6-mer frequency, TF over GST control)	1.09 fold enrichment (6-mer frequency, TF over GST control)	1.04 fold enrichment (6-mer frequency, TF over GST control)	
AATCCA	1.11 fold enrichment (6-mer frequency, TF over GST control)		1.14 fold enrichment (6-mer frequency, TF over GST control)	1.14 fold enrichment (6-mer frequency, TF over GST control)	1.05 fold enrichment (6-mer frequency, TF over GST control)	1.03 fold enrichment (6-mer frequency, TF over GST control)	1.11 fold enrichment (6-mer frequency, TF over GST control)	1.07 fold enrichment (6-mer frequency, TF over GST control)
ACTTAG	1.17 fold enrichment (6-mer frequency, TF over GST control)		1.14 fold enrichment (6-mer frequency, TF over GST control)	1.03 fold enrichment (6-mer frequency, TF over GST control)		1.09 fold enrichment (6-mer frequency, TF over GST control)	1.14 fold enrichment (6-mer frequency, TF over GST control)	1.01 fold enrichment (6-mer frequency, TF over GST control)
CGCTCG	1.2 fold enrichment (6-mer frequency, TF over GST control)		1.1 fold enrichment (6-mer frequency, TF over GST control)		1.03 fold enrichment (6-mer frequency, TF over GST control)	1.08 fold enrichment (6-mer frequency, TF over GST control)	1.08 fold enrichment (6-mer frequency, TF over GST control)	1.1 fold enrichment (6-mer frequency, TF over GST control)
TAAAGC	1.13 fold enrichment (6-mer frequency, TF over GST control)		1.05 fold enrichment (6-mer frequency, TF over GST control)	1.04 fold enrichment (6-mer frequency, TF over GST control)	1.01 fold enrichment (6-mer frequency, TF over GST control)	1.1 fold enrichment (6-mer frequency, TF over GST control)	1.02 fold enrichment (6-mer frequency, TF over GST control)	
